Consider 40 molecules from PubChem BioAssay (Tox21).

The structures appear in SMILES notation. Where “and” joins values, the source holds several entries; their conditions need not be identical. Identical values can stand only once. Inconclusive results are not listed. Entries that show only a call come without a potency. Calls of active or inactive are those of the source. The call rests on the fitted dose curve; in most records, active means well fitted activation curve with a large enough effect in the repeat runs; inconclusive means weak or mixed curves; inactive means flat fitted curve, though single readings scatter.
Potency means the concentration at half of the fitted maximal effect.

The nature of the assay: A CellTox Green Cytotoxicity Assay to monitor cytotoxicity in HepG2 cells - 8 hour (AID 1224890). Further: nearly all actives have a fitted effect of over 45% in size. The following applies: CellTox Green fluorescence; series mostly up to 76.8 µM. From the text: National Center for Advancing Translational Sciences [NCATS]
NIH Chemical Genomics Center [NCGC]
U.S. Environmental Protection Agency [EPA]
National Institutes of Environmental Health Sciences [NIEHS]
National Toxicology Program [NTP]
Cell-based models are critical for drug discovery. Determining the natural cytotoxic effects resulting from test compounds is an essential research activity. A CellTox Green Cytotoxicity Assay to monitor cytotoxicity in real time of continues cell culture during 40 hours of the compound treatment was used to screen Tox21 10K library compounds in HepG2 cells. CellTox Green Cytotoxicity Assay is a nonlytic, homogeneous, biofluorescent method to measure cytotoxicity in cell culture after experimental manipulation. The assay system uses a proprietary asymmetric cyanine dye that is excluded from viable cells but preferentially stains the dead cell's DNA. […] Viable cells produce no appreciable increases in fluorescence. Therefore, the fluorescence signal produced by the binding interaction with dead cell DNA is proportional to cytotoxicity.
The mixture of HepG2 cell suspension and reagents were dispensed at 600cells/6 ul/well in 1536-well tissue culture treated black solid bottom plates using a Multidrop dispenser. After the assay plates were incubated at a 37 C/5% CO2 incubator for 5 hours, 23 nL of compounds dissolved in DMSO, positive and negative controls was transferred to the assay plate by a pintool work station. The plates were incubated at 37 C for 40 hours. The fluorescence intensity were measured at 0h, 8h, 16h, 24h, 32h and 40h time points using ViewLux plate reader during compound treatment.
Consider `CC(C)(C)c1cc(/C=C2\SC(=N)NC2=O)cc(C(C)(C)C)c1O`, for which the Potency was 49 µM (active).
Next, `CCCCCCCC/C=C/CCCOC(C)=O`: “inactive”; `CCN(CC)CCNc1ccc(CO)c2sc3ccccc3c(=O)c12`: “inactive”.
To `O=C(O)CC(=O)O` belongs “inactive”; to `CCCCCCCCCC(=O)N(C)C`, “inactive”; to `CC(C)(c1cc(Br)c(OCCO)c(Br)c1)c1cc(Br)c(OCCO)c(Br)c1`, “inactive”.
Next, `CC(C)CCOCCC(C)C`: “inactive”; `COc1ccc(C#N)cc1`: “inactive”; `CCCCCCCCCCOCC(O)CN` (stereo not given): 26.8 µM (active).
For `CCc1c(Br)c(Br)c(Br)c(Br)c1Br`, the Potency result was “inactive”.
To `CCCCCCCC/C=C\CCCCCCCC(=O)NCc1ccc(O)c(OC)c1` belongs “inactive”; to `CCCCCCCCC(C)=O`, “inactive”; to `Cc1cccc(N(C)C)c1`, “inactive”.
To `O=CC1CC1` belongs “inactive”.
Next, `CO[Si](CCCNCCNCCN)(OC)OC`: “inactive”; `CN(C)CCOC(c1ccccc1)c1ccccc1` (tested in a mixture with another compound): “inactive”; `CC(C)=C1CC[C@@H](C)CC1=O`: “inactive”.
Consider `CCCCC(CC)COC(=O)c1ccc(O)cc1` (stereo not given), for which the Potency is 38.9 µM (active).
Consider `Nc1ccc2cc3ccc(N)cc3nc2c1`, for which the Potency is 49 µM (active) and 21.3 µM (active).
To `Brc1ccccn1` belongs “inactive”; to `CSc1c(Cl)c(Cl)c(Cl)c(Cl)c1Cl`, “inactive”; to `Oc1ccc(-c2ccc(O)cc2)cc1`, “inactive”.
To `Clc1ccc(C(c2ccccc2Cl)C(Cl)Cl)cc1` (stereo not given) belongs “inactive”; to `CC(CN(C)C)CN1c2ccccc2CCc2ccccc21` (stereo not given), “inactive”; to `Cc1c(C(=O)O)cccc1[N+](=O)[O-]`, “inactive”.
To `Cn1cccc1` belongs “inactive”.
For `CC(C(O)c1ccccc1)N(C)CCOC(c1ccccc1)c1ccccc1` (stereo not given), the Potency is 26.8 µM (active).
To `C/C=C/C=N/NC(=O)c1ccncc1` belongs “inactive”; to `CCc1c(C(=O)O)c(=O)cnn1-c1ccc(Cl)cc1`, “inactive”; to `CC=O`, 57.5 µM (active).
In the case of `NC(=O)C(=O)N/N=C/c1ccc([N+](=O)[O-])o1`, the Potency result is “inactive”.
With `Cc1ccc(O)cn1`, the Potency entry is “inactive”.
Next, `CC(C)c1ccccc1N`: “inactive”.
Take `CCOC(=O)COc1ccc(C)cc1`: the Potency entry was “inactive”.
Next, `NCCCCCCNCCCCCCN`: “inactive”; `Cc1cncc(C)c1`: “inactive”; `O=C(O)CCn1c2c(c3ccccc31)C[C@H](NS(=O)(=O)c1ccc(F)cc1)CC2`: “inactive”.
Next, `Cc1cccc(C)c1NC(=O)CN1CCN(CCCC(c2ccc(F)cc2)c2ccc(F)cc2)CC1`: 16.9 µM (active).
For `CCOB(OCC)OCC`, the Potency entry was “inactive”.
To `CCCCCCCC(OC)OC` belongs “inactive”.
